Reference: PubChem BioAssay AID1851 (National Center for Advancing Translational Sciences (NCATS), 2009)
Hit rate of the full screen: of about 16,000 compounds, about 5,800 (36%) were called active. Roughly 23% stayed inconclusive and do not appear here. The call rests on the fitted dose curve; in most records, active means well fitted curve in the direction sought with a large enough effect; inconclusive means small, poorly fitted or top-dose-only effect, or effect the other way; inactive means no such curve, though single readings can be large or run the other way. This is one part of the list.

target: Cytochrome P450 2C19 (Homo sapiens) (UniProt P33261); experiment: Cytochrome panel assay with activity outcomes; details: recombinant CYP, pro-luciferin dealkylation, luminescence, p450-cyp2c19; series mostly up to 57.1 µM; activity, negative = inhibition: at the top concentration
On the % scale 0 is the no-effect control and ±100 the full control effect.

Cytochrome P450 2C19 (Homo sapiens), sequence (P33261 whole entry, looked up): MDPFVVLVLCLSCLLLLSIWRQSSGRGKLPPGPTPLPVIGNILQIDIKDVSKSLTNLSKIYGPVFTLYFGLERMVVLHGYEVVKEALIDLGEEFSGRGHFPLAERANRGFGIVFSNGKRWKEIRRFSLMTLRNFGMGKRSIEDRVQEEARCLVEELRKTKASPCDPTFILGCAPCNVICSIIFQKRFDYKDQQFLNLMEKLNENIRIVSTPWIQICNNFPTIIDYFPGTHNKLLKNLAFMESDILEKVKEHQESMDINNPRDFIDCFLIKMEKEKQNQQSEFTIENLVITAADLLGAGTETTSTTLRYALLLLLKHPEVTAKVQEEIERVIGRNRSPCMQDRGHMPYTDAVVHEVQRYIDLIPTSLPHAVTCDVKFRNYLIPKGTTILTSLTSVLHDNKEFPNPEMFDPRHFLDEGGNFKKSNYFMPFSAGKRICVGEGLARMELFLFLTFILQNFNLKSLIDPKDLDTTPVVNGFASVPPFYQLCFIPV

Structure (SMILES)	AC50	activity, negative = inhibition
CC(C)N(CC(=O)O)CC(=O)O	–	-17.1% [at 11.4 µM] (inactive)
Cc1noc(C)c1-c1nccc(-n2ccnc2)n1	3980 nM (active)	–
CC(=O)OC[C@@H]1O[C@H](CCO/N=C\[C@@H](C)[C@H](OCc2ccccc2)C(C)C)C=C[C@@H]1OC(C)=O	–	-11.7% [at 11.4 µM] (inactive)
CSc1ccc(NC(=O)NCCCN2CCN(c3ccccc3F)CC2)cc1	15800 nM (active)	–
CC(C)(SCc1ccccc1)[C@H](N)C(=O)O	–	1.45% [at 11.4 µM] (inactive)
Cc1cccc(CNc2ncnc3ccc(-c4c(C)noc4C)cc23)c1	5010 nM (active)	–
CCc1cc2c(nc1CC)CCN(CC/C(C)=N/OC[C@@H](C)[C@H](OCc1ccccc1)C(C)C)C2	–	-15.6% [at 11.4 µM] (inactive)
Cc1ccc(SCCCn2cnc3ccccc3c2=O)cc1	2240 nM (active)	–
c1cc(NNc2cccc(-c3nn[nH]n3)c2)cc(-c2nn[nH]n2)c1	–	14.6% [at 11.4 µM] (inactive)
Cc1ccccc1C1C(C#N)=C2N=C(N)c3c(sc4c3CCCCC4)N2C2=C1C(=O)CC(C)(C)C2 (stereo not drawn)	6310 nM (active)	–
COc1ccccc1CN1CCCC2(CCN(C(=O)c3cccn3C)CC2)C1	–	2.62% (inactive)
O=C(CSCc1cccc(Br)c1)N/N=C/c1ccc2c(c1)OCO2	11200 nM (active)	–
Nc1nc(-c2ccccc2)c(-c2ccccc2)s1	8910 nM (active)	–
COc1ccc(OCC(=O)NNC(=O)c2ccc(-c3ccccc3)cc2)cc1	–	-9.31% (inactive)
COc1ccc(CNc2ccnc(-c3ccccc3C(F)(F)F)n2)c(OC)c1	10000 nM (active)	–
NCC(=O)Nc1ccccc1	–	-29.3% [at 11.4 µM] (inactive)
N=C(N)c1ccc(N=Nc2c(O)ccc3c2[nH]c2ccccc23)cc1	1260 nM (active)	–
CCn1c2ccc(Cl)cc2c2nc3ccccc3nc21	14100 nM (active)	–
N#Cc1ccc(CN2CC[C@@]3(CCCN(C(=O)c4cc(C(F)(F)F)cc(C(F)(F)F)c4)C3)C2)cc1	–	-26.1% (inactive)
CN(Cc1ccco1)c1ncnc2ccc(-c3cccnc3)cc12	7940 nM (active)	–
O=C(O)[C@@H](c1ccccc1)[C@@H](C(=O)O)c1ccccc1	–	8.57% [at 11.4 µM] (inactive)
COC(=O)Nc1nc2ccc(Sc3ccccc3)cc2[nH]1	–	-16.1% [at 25.6 µM] (inactive)
C1CCc2nnnn2CC1	–	21.2% [at 25.6 µM] (inactive)
O=C(O)c1cc(C(=O)O)nc(C(=O)O)c1	–	3.49% [at 11.4 µM] (inactive)
c1cncc(-c2cncnc2NCc2cccs2)c1	–	-41.8% (inactive)
COc1cc(OC)nc(NC(C)=O)n1	–	14.4% (inactive)
CCN(c1nc(N)c(C(=O)N=C(N)N)nc1Cl)C(C)C	–	-25.6% (inactive)

Structure (SMILES)	AC50	activity, negative = inhibition
COc1cccc(Nc2ncc3ncc(=O)n(C4CC4)c3n2)c1	–	-14% (inactive)
CN(C)CC/C=C1\c2ccccc2CSc2ccccc21	–	-12.9% [at 25.6 µM] (inactive)
COc1ccc(O[C@H]2C=C[C@@H](c3ccccc3)O[C@@H]2CO/N=C(\C)CCN2CCCc3nc(C)c(C)cc32)cc1	398 nM (active)	–
Cc1nc(NC(=O)c2ccccc2)sc1-c1csc(Nc2cccc(F)c2)n1	562 nM (active)	–
O=C(Nc1cccc(F)c1)N1CC2(CCN(C(=O)c3csnn3)CC2)C1	–	-37.6% (inactive)
CN(C)c1ncc2nc(-c3cccs3)c(=O)n(C[C@H]3CCCO3)c2n1	–	6.84% (inactive)
COc1ccc(C(=O)Nc2cc(OC)cc(OC)c2)cc1	2510 nM (active)	–
N#CC1(Nc2ccc(-c3ccc(NC4(C#N)CCCC4)cc3)cc2)CCCC1	–	4.93% [at 11.4 µM] (inactive)
Cc1nc(NC(=O)c2ccccc2)sc1-c1csc(Nc2ccc(Cl)cc2)n1	316 nM (active)	–
O=C(c1ccccc1-c1nc(-c2ccccc2)no1)N1CCOCC1	–	-3.39% (inactive)
CCNc1ncc2nc(-c3cc(F)cc(F)c3)c(=O)n(CCOC)c2n1	–	-41.4% (inactive)
Nc1ncnc2c1ncn2[C@H]1O[C@@H](C(=O)OCCO)[C@@H](O)[C@H]1O	–	4.2% [at 11.4 µM] (inactive)
Fc1ccc([C@H]2CCNC[C@H]2COc2ccc3c(c2)OCO3)cc1	–	13.9% (inactive)
COCCn1c(=O)cnc2cnc(Nc3ccccc3)nc21	–	-14.5% (inactive)
Cc1nc(NC(=O)c2ccccc2)sc1-c1csc(Nc2cccc(Cl)c2)n1	562 nM (active)	–
Cc1nc2cnc(N3CCNCC3)nc2n(Cc2cccs2)c1=O	–	-13.3% (inactive)
O=C(O)CSCCc1ccccc1	–	6.64% [at 11.4 µM] (inactive)
CCCOc1ccc(Cn2c(C)nc([N+](=O)[O-])c2SCC(O)COC)cc1[N+](=O)[O-] (stereo not drawn)	2820 nM (active)	–
CN(C)c1ccc(-c2cncnc2Nc2ccc(F)cc2)cc1	794 nM (active)	–
CC(C)C[C@H](NC(=O)N1CCCCCC1)C(=O)N[C@H](Cc1cn(C)c2ccccc12)C(=O)N[C@H](Cc1ccccn1)C(=O)O	–	-10.8% (inactive)
O=C(c1ccccc1)c1ccc(OCCn2cnc3ccccc3c2=O)cc1	1580 nM (active)	–
O=C(c1cc(C(F)(F)F)cc(C(F)(F)F)c1)N1CCC2(CC1)CN(c1ccccn1)C2	–	1.83% (inactive)
CCC(=O)N1CCN(C(=O)c2ccccc2)CC1	–	-7.45% (inactive)
COCCNc1ncnc2ccc(-c3ccoc3)cc12	–	21.5% (inactive)
O=C(c1ccncc1)N1CCC2(CC1)CCN(c1ncccn1)CC2	2510 nM (active)	–
COCOc1cc(OC)ccc1C(=O)/C=C\c1ccc2c(c1)OCO2	100 nM (active)	–
